Reference: PubChem BioAssay (EPA / NIEHS)
Activity calls are given as the source filed them. How the source made its calls: active means hit-call score of the fitted dose curve at least 0.9, where 1 is the maximum; inactive means score below 0.9.

read-out: Vascular cell adhesion molecule 1 (VCAM1), VCAM1 (gene 7412); experiment: BSK_4H_VCAM1: BioMAP Diversity Plus: 4H Assay for Vascular cell adhesion molecule 1 (VCAM1) Biomarker Activity (AID 2283033); details: primary human endothelial cells (HUVEC); actives raise or lower the signal;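 on outcome: cell-surface VCAM-1 protein measured by ELISA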
How it was run: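 ELISA read-out of VCAM-1 on human umbilical vein endothelium 24 hours after chemical dosing; gain or loss of signal was fitted relative to DMSO, with sulforhodamine B staining of parallel cultures flagging overt cytotoxicity.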

Row | SMILES | outcome | AC50
1 | OCCCCO | inactive | –
2 | CCOP(=S)(OCC)SCS(=O)(=O)C(C)(C)C | inactive | –
3 | OCCN(CCO)CCO | inactive | –
4 | c1ccc2sc(SNC3CCCCC3)nc2c1 | inactive | –
5 | O=C(N[C@H]1CN2CCC1CC2)c1ccc2c(c1)OCCO2 | inactive | –
6 | COCC(=O)N(c1c(C)cccc1C)[C@H](C)C(=O)OC | inactive | –
7 | Cc1cc(C)cc(C)c1 | inactive | –
8 | CCOP(=O)(OCC)OC(=CCl)c1ccc(Cl)cc1Cl | – | 32 µM (active)
9 | c1ccc(-c2cccc(-c3ccccc3)c2)cc1 | – | 14 µM (active)
10 | Nc1ccc(N)cc1 | inactive | –
11 | CN(C)C(=S)S | inactive | –
12 | CCCCOC(=O)COC(=O)c1ccccc1C(=O)OCCCC | inactive | –
13 | Cc1c([N+](=O)[O-])c(C)c([N+](=O)[O-])c(C(C)(C)C)c1[N+](=O)[O-] | inactive | –
14 | CC(C)O.CC(C)O.OCCN(CCO)CCO.OCCN(CCO)CCO.[Ti] | inactive | –
15 | N#Cc1cccnc1 | inactive | –
16 | Cc1ccccc1OP(=O)(Oc1ccccc1C)Oc1ccccc1C | – | 7.84 µM (active)
17 | CCCCCCCCCCCCc1cccc(S(=O)(=O)O)c1 | inactive | –

Row | SMILES | outcome | AC50
18 | O=C(O)C1(c2ccc3c(c2)OC[C@H](Cc2ccc(-c4ccccc4)cc2)[C@H]3O)CCCC1 | inactive | –
19 | Cc1cc(Cl)ccc1N | inactive | –
20 | CCOC(=O)CCN(SN(C)C(=O)Oc1cccc2c1OC(C)(C)C2)C(C)C | – | 31 µM (active)
21 | C=CC(Cl)CCl (stereo not drawn) | inactive | –
22 | CCC(C)(C#N)N=NC(C)(C#N)CC (stereo not drawn) | inactive | –
23 | [Cl][Sn]([c]1ccccc1)([c]1ccccc1)[c]1ccccc1 | – | 0.0783 µM (active)
24 | O=[N+]([O-])c1ccc(Nc2ccccc2)cc1 | inactive | –
25 | Oc1cc(Cl)c(Cl)cc1Cl | inactive | –
26 | CCCCN(CCCC)C(=S)[S-].CCCCN(CCCC)C(=S)[S-].[Ni+2] | inactive | –
27 | O=C(CCl)NCO | inactive | –
28 | O=[N+]([O-])c1cccc2ccccc12 | inactive | –
29 | OC(Cc1ccccc1Cl)(Cn1[nH]cnc1=S)C1(Cl)CC1 (stereo not drawn) | – | 20 µM (active)
30 | Cc1ccc2nc3sc(=O)sc3nc2c1 | – | 7.39 µM (active)
31 | Cc1cccc(OP(=O)(Oc2cccc(C)c2)Oc2cccc(C)c2)c1 | inactive | –
32 | Cc1cc(Cl)ccc1OC(C)C(=O)O (stereo not drawn) | inactive | –
33 | O=c1oc2ccccc2c(O)c1C(CC(O)c1ccc(-c2ccc(Br)cc2)cc1)c1ccccc1 (stereo not drawn) | – | 13.9 µM (active)
34 | C#CCOC(=O)/C=C(C)/C=C/CC(C)CCCC(C)C (stereo not drawn) | – | 26.4 µM (active)

read-out: Interferon-gamma inducible Protein 10 (IP10), CXCL10 (gene 3627); experiment: BSK_BE3C_IP10: BioMAP Diversity Plus: BE3C Assay for Interferon-gamma inducible Protein 10 (IP10) Biomarker Activity (AID 2283034); details: primary human bronchial epithelial cells; actives raise or lower the signal
How it was run: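 Chemical is dosed onto human lung bronchial epithelial primary cells, cultures are incubated 24 h, and IP-10 is then quantified by ELISA. Gain or loss of signal is fitted in both directions relative to DMSO.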

Row | SMILES | outcome | AC50
35 | OCCCCO | inactive | –
36 | CCOP(=S)(OCC)SCS(=O)(=O)C(C)(C)C | inactive | –
37 | OCCN(CCO)CCO | inactive | –
38 | c1ccc2sc(SNC3CCCCC3)nc2c1 | inactive | –
39 | O=C(N[C@H]1CN2CCC1CC2)c1ccc2c(c1)OCCO2 | inactive | –
40 | COCC(=O)N(c1c(C)cccc1C)[C@H](C)C(=O)OC | inactive | –
41 | Cc1cc(C)cc(C)c1 | inactive | –
42 | CCOP(=O)(OCC)OC(=CCl)c1ccc(Cl)cc1Cl | inactive | –
43 | c1ccc(-c2cccc(-c3ccccc3)c2)cc1 | – | 14.4 µM (active)
44 | Nc1ccc(N)cc1 | inactive | –
45 | CN(C)C(=S)S | – | 28.7 µM (active)
46 | CCCCOC(=O)COC(=O)c1ccccc1C(=O)OCCCC | inactive | –
47 | Cc1c([N+](=O)[O-])c(C)c([N+](=O)[O-])c(C(C)(C)C)c1[N+](=O)[O-] | inactive | –
48 | CC(C)O.CC(C)O.OCCN(CCO)CCO.OCCN(CCO)CCO.[Ti] | inactive | –
49 | N#Cc1cccnc1 | inactive | –
50 | Cc1ccccc1OP(=O)(Oc1ccccc1C)Oc1ccccc1C | – | 13.3 µM (active)
51 | CCCCCCCCCCCCc1cccc(S(=O)(=O)O)c1 | – | 13 µM (active)

Row | SMILES | outcome | AC50
52 | O=C(O)C1(c2ccc3c(c2)OC[C@H](Cc2ccc(-c4ccccc4)cc2)[C@H]3O)CCCC1 | – | 5.91 µM (active)
53 | Cc1cc(Cl)ccc1N | inactive | –
54 | CCOC(=O)CCN(SN(C)C(=O)Oc1cccc2c1OC(C)(C)C2)C(C)C | – | 14.1 µM (active)
55 | C=CC(Cl)CCl (stereo not drawn) | inactive | –
56 | CCC(C)(C#N)N=NC(C)(C#N)CC (stereo not drawn) | inactive | –
57 | [Cl][Sn]([c]1ccccc1)([c]1ccccc1)[c]1ccccc1 | – | 0.0935 µM (active)
58 | O=[N+]([O-])c1ccc(Nc2ccccc2)cc1 | inactive | –
59 | Oc1cc(Cl)c(Cl)cc1Cl | – | 32.2 µM (active)
60 | CCCCN(CCCC)C(=S)[S-].CCCCN(CCCC)C(=S)[S-].[Ni+2] | inactive | –
61 | O=C(CCl)NCO | inactive | –
62 | O=[N+]([O-])c1cccc2ccccc12 | inactive | –
63 | OC(Cc1ccccc1Cl)(Cn1[nH]cnc1=S)C1(Cl)CC1 (stereo not drawn) | – | 15.8 µM (active)
64 | Cc1ccc2nc3sc(=O)sc3nc2c1 | inactive | –
65 | Cc1cccc(OP(=O)(Oc2cccc(C)c2)Oc2cccc(C)c2)c1 | inactive | –
66 | Cc1cc(Cl)ccc1OC(C)C(=O)O (stereo not drawn) | inactive | –
67 | O=c1oc2ccccc2c(O)c1C(CC(O)c1ccc(-c2ccc(Br)cc2)cc1)c1ccccc1 (stereo not drawn) | – | 5.4 µM (active)
68 | C#CCOC(=O)/C=C(C)/C=C/CC(C)CCCC(C)C (stereo not drawn) | – | 1.32 µM (active)
